Laboratory results as given in PubChem BioAssay (NCATS).
Results filed as inconclusive are left out. A call without a number means that no potency is given here. Activity calls are given as the source filed them. Unless noted, the call rests on the fitted dose curve.

Columns and labels:
[1] = biological target: Vitamin D3 receptor (Homo sapiens) (UniProt P11473); assay: qHTS assay for small molecule antagonists of vitamin D receptor signaling (AID 588541);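 further: receptor activated by calcitriol during compound treatment; series mostly up to about 77 µM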
Outline: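 VDR-UAS-bla HEK293T cells (2000/well, 2% charcoal-stripped FBS) were treated with titrated compounds plus 1-alpha,25-dihydroxyvitamin D3 (50 nM or 3 nM final) for 16 h at 37 C. CCF4 beta-lactamase fluorescence was read; Hill fits gave IC50.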

[2] = biological target: Vitamin D3 receptor (Homo sapiens) (UniProt P11473); assay: qHTS assay for small molecule agonists of vitamin D receptor signaling (AID 588543)
Outline: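 β-lactamase reporter, VDR-UAS-bla HEK293T, agonist mode. Cells plated 5 h at 37 °C, compound titration 16 h at 37 °C, CCF4 dye 2 h RT, ratio 460/530 nm. Hill fit → EC50, efficacy vs 50 nM 1α,25-(OH)2D3.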

[3] = qHTS assay for small molecule agonists of retinoid X receptor alpha signaling (AID 588544); settings: HEK293T RXRa-UAS-bla, beta-lactamase reporter, 18 h; 530 nm emission
[4] = biological target: Retinoic acid receptor RXR-alpha (Homo sapiens) (UniProt P19793); assay: as above
[5] = biological target: Thyroid hormone receptor beta (Homo sapiens) (UniProt P10828); assay: qHTS assay for small molecule agonists of thyroid hormone receptor beta signaling (AID 588545)
Outline: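 TR-UAS-bla GripTite HEK 293 cells (2500/well, medium with 2% charcoal/dextran FBS) were treated in agonist mode for 18 h at 37 C, titrated. Beta-lactamase was read by CCF4 ratio after 2 h; normalized to 10 nM T3 (100%) and DMSO, Hill-fitted for EC50 and efficacy.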

[6] = qHTS assay for small molecule antagonists of retinoid X receptor alpha signaling (AID 588546; active means well fitted inhibition curve with a large enough effect in the signal ratio, with a control signal flat, not every such curve was filed as active; the % refers to the signal ratio;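 further: cells stimulated with 9-cis-retinoic acid as agonist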); settings: HEK293T RXRa-UAS-bla, beta-lactamase ratio, antagonist mode; measured here: W530 green channel, cytotoxicity proxy
Outline: (§1)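 Beta-lactamase reporter inhibition, read as CCF4 fluorescence ratio (ex 405, em 460/530 nm) after 2 h at RT. HEK293T UAS-bla cells, 2500/well, were stimulated with 9-cis-RA at 500 or 100 nM final alongside test compound for 18 h at 37 C.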

[7] = biological target: Retinoic acid receptor RXR-alpha (Homo sapiens) (UniProt P19793); assay: as above; settings: HEK293T RXRa-UAS-bla, beta-lactamase ratio, antagonist mode
Outline: as §1

[8] = biological target: Thyroid hormone receptor beta (Homo sapiens) (UniProt P10828); assay: qHTS assay for small molecule antagonists of thyroid hormone receptor beta signaling (AID 588547; active means well fitted inhibition curve with a large enough effect in the signal ratio, with a control signal flat, not every such curve was filed as active; the % refers to the signal ratio;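 further: cells stimulated with 0.4 nM T3 agonist during compound exposure; series mostly up to about 77 µM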); settings: TR-UAS-bla HEK293, beta-lactamase ratio, antagonist mode, 18 h
Outline: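 TR-UAS-bla GripTite HEK293 cells in 2% charcoal/dextran FBS medium were preincubated 4 h at 37 C, given compound (0.59 nM to 92 uM) plus 0.4 nM T3 (final) for 18 h, then CCF4 for 2 h at RT; Hill fit gave IC50.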

[9] = qHTS assay for small molecule agonists of the antioxidant response element (ARE) signaling pathway (AID 651741; active means well fitted activation curve with a large enough effect in the signal ratio; the % refers to the signal ratio)
Outline: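 Reporter: beta-lactamase under ARE, stably in HepG2. Exposure: 16 h, 37 C, compounds delivered in DMSO by pin tool after 5 h cell preincubation. Readout: FRET substrate fluorescence after 2 h at RT.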

[10] = qHTS assay for small molecule activators of the nuclear factor-kappa B (NF-kB) signaling pathway (AID 651749; active means well fitted activation curve with a large enough effect in the signal ratio; the % refers to the signal ratio; further: series mostly up to about 77 µM); settings: NF-kB-bla ME-180 cells, beta-lactamase FRET ratio, 16 h; stronger effect = higher value
Outline: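 Human ME-180 cervical cells with an NF-kB-bla construct; compounds added via 23 nL pin transfer, DMSO as vehicle; incubation 16 hr. Reporter activity measured by FRET disruption.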

[11] = qHTS assay for small molecule disruptors of the mitochondrial membrane potential - 1 hr assay (AID 651754); further: nearly all actives have a fitted effect of over 35% in size
Outline: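 Mitochondrial potential in living HepG2 cells after 1 hr compound treatment at 37C was read with Mito-MPS dye added for a further 30 min. Red aggregate and green monomer fluorescence were measured; loss of potential leaves dye as cytoplasmic monomers.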

[12] = qHTS assay for small molecule disruptors of the mitochondrial membrane potential - 5 hr assay (AID 651755); further: nearly all actives have a fitted effect of over 40% in size
Outline: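 Seed HepG2 overnight, add compound, incubate 5 hr at 37C and 5% CO2, stain 30 min with Mito-MPS, then measure monomer (490/535 nm) and aggregate (540/590 nm) fluorescence.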

[13] = biological target: Tumor necrosis factor (Homo sapiens) (UniProt P01375); assay: qHTS assay to identify small molecules that stimulate Tumor Necrosis Factor-alpha (TNF-alpha) secretion (AID 651757; active means well fitted curve in the direction sought with a large enough effect in the signal ratio; the % refers to the signal ratio)
Outline: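 Secreted TNF-alpha quantified by TR-FRET sandwich of two labeled anti-TNF-alpha antibodies, incubated 3 hr at room temperature. Preceded by 17 hr, 37 C compound treatment of THP-1 cells at 3000 cells/well.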

[14] = qHTS assay for environmental chemicals that activate the Aryl hydrocarbon Receptor (AhR) signaling pathway (AID 651777; active means well fitted curve in the direction sought with a large enough effect; an effect the other way counts as inactive or inconclusive; further: nearly all actives have a fitted effect of over 15% in size); settings: 1A2-DRE human hepatoma cells, luciferase, 24 h; activation: stronger effect = higher value
Outline: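 Measured luciferase activity, read 30 min after One-Glo addition at room temperature, from human hepatoma cells bearing a dioxin response element–CYP1A2 promoter reporter and exposed to compound for 24 hr at 37 C.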

[15] = biological target: Peroxisome proliferator-activated receptor alpha (Homo sapiens) (UniProt Q07869); assay: qHTS assay for small molecule agonists of the peroxisome proliferator-activated receptor alpha (PPARalpha) signaling pathway (AID 651778; active means well fitted curve in the direction sought with a large enough effect; an effect the other way counts as inactive or inconclusive); settings: PathHunter PPARalpha complementation, chemiluminescence, 6 h; max response: stronger effect = higher value
Outline: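 Cells plated at 2,000/well and held overnight at 37 C, 5% CO2, then compound added by pin tool for 6 hr; after PathHunter detection reagent and 60 min at room temperature, chemiluminescence from enzyme complementation was read.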

[16] = biological target: Nuclear receptor ROR-gamma (Homo sapiens) (UniProt P51449); assay: qHTS assay for small molecule antagonists of the retinoid-related orphan receptor gamma (ROR-gamma) signaling pathway (AID 651802; active means well fitted curve in the direction sought with a large enough effect; an effect the other way counts as inactive or inconclusive;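 further: CHO cells with doxycycline-induced ROR-gamma expression; luciferase reporter luminescence driven by ROR response element; series mostly up to about 92 µM; nearly all actives have a fitted effect of over 60% in size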)
Outline: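 Luminescence (One-Glo, 30 min RT) measured 16 h after compound addition and doxycycline induction at 37C. Reporter: RORE-luciferase under TET-inducible ROR-gamma in CHO cells.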

[17] = qHTS assay for small molecule agonists of the antioxidant response element (ARE) signaling pathway measured by Nrf2-dependant transcriptional activity (AID 720636; active means well fitted curve in the direction sought with a large enough effect in the repeat runs; an effect the other way counts as inactive or inconclusive;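 further: HepG2 cells with an ARE-driven luciferase reporter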)
Outline: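 In HepG2 cells engineered with an Nrf2-responsive luciferase gene, ARE induction was quantified as luminescence after 16 hr compound treatment at 37 C.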

[18] = qHTS assay for small molecule antagonists of the retinoid-related orphan receptor gamma (ROR-gamma) signaling pathway - cell viability counter screen (AID 720652; active means well fitted curve in the direction sought with a large enough effect in the repeat runs; an effect the other way counts as inactive or inconclusive;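 further: CHO reporter cells with doxycycline-induced ROR-gamma expression; series mostly up to about 92 µM; compound exposure lasted 16 hr before ATP read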)
Outline: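 Cytotoxicity counter screen: intracellular ATP (CellTiter-Glo luminescence) measured in the doxycycline-induced CHO RORE-luciferase reporter line after 16 hr compound exposure at 37 C, 5% CO2.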

[19] = qHTS assay for small molecule agonists of the antioxidant response element (ARE) signaling pathway measured by Nrf2-dependant transcriptional activity - cell viability counter screen (AID 720653; active means well fitted curve in the direction sought with a large enough effect in the repeat runs; an effect the other way counts as inactive or inconclusive); settings: ARE-bla HepG2 viability, CellTiter-Glo ATP luminescence, 16 h; max response: stronger effect = lower value
Outline: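 ARE-bla HepG2 cells (2,000/well) rested 5 hrs at 37C/5% CO2, then exposed to compounds in DMSO for 16 hrs. Viability was read in the same wells as intracellular ATP by luminescence, 30 min at room temperature after reagent addition.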

[20] = qHTS assay for cell viability of HEK293 cells (AID 743288; active means well fitted curve in the direction sought with a large enough effect; an effect the other way counts as inactive or inconclusive; further: nearly all actives have a fitted effect of over 50% in size); settings: ATP luminescence (CellTiter-Glo), 18 h; max response: stronger effect = lower value
Outline: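 ATP luminescence (CellTiter-Glo) reports metabolically competent cell number after parental HEK293 cells, 2,000/well, were treated with DMSO-dissolved compounds for 18 h at 37 C; reagent incubation 30 min, room temperature.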

[21] = qHTS assay for cell viability of the p53RE-bla HCT-116 cell line (AID 743292; active means well fitted curve in the direction sought with a large enough effect; an effect the other way counts as inactive or inconclusive; further: nearly all actives have a fitted effect of over 55% in size)
Outline: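 Intracellular ATP of p53RE-bla HCT-116 cells measured by luciferase luminescence following 16 h compound incubation at 37 C; DMSO-only wells served as vehicle controls.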

[22] = biological target: Nuclear receptor subfamily 1 group I member 2 (Rattus norvegicus) (UniProt Q9R1A7); assay: qHTS assay for small molecule activators of the rat pregnane X receptor (rPXR) signaling pathway (AID 651751; call rule not given here); settings: rPXR reporter cells, luciferase (One-Glo), 24 h
[23] = qHTS assay for small molecule activators of the human pregnane X receptor (PXR) signaling pathway (AID 720659; call rule not given here)

Chain of Retinoic acid receptor RXR-alpha (Homo sapiens) (P19793 whole entry, looked up): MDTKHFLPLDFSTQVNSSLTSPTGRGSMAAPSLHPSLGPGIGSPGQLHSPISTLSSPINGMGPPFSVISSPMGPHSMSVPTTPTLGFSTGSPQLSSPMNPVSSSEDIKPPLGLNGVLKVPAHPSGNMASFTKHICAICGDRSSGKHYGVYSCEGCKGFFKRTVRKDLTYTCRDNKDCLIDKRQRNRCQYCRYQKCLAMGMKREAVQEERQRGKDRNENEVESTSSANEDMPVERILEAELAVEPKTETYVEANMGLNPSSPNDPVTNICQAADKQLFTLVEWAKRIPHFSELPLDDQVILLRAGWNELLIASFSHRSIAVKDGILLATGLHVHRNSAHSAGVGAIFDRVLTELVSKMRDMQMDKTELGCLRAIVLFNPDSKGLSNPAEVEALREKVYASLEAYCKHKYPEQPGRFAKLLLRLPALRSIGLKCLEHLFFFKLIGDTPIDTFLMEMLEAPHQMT
Chain of Thyroid hormone receptor beta (Homo sapiens) (P10828 whole entry, looked up): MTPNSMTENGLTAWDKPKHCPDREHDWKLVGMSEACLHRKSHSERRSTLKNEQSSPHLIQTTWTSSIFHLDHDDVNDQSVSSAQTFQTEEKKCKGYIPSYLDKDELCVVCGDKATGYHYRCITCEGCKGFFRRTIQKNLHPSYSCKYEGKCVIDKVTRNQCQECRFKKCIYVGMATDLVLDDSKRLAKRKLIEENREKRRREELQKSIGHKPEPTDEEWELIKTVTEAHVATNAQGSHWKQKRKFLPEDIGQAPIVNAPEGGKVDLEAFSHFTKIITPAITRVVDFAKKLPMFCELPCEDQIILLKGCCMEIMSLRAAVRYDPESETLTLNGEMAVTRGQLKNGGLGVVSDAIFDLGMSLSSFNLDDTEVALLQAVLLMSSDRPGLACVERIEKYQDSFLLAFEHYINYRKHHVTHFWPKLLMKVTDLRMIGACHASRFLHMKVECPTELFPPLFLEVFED
Chain of Vitamin D3 receptor (Homo sapiens) (P11473 whole entry, looked up): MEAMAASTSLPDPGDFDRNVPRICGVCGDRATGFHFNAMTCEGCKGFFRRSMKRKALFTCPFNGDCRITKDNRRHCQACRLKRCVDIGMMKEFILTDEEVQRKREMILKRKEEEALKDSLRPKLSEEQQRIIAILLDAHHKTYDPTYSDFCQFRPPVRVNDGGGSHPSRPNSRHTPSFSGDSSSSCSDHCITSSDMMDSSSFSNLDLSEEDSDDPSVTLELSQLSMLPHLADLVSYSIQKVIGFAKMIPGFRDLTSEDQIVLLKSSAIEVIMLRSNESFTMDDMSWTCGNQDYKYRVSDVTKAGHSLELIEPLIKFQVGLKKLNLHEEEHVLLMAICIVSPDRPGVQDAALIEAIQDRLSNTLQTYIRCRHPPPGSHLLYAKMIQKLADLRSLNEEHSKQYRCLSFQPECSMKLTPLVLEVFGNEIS
Chain of Tumor necrosis factor (Homo sapiens) (P01375 whole entry, looked up): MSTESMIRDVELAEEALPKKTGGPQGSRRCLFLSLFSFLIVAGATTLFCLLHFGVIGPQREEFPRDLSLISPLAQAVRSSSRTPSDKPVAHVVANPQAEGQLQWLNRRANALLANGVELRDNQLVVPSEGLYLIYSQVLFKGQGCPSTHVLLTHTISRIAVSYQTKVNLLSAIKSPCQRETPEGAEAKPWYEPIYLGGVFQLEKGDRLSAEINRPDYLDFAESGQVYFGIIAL
Chain of Peroxisome proliferator-activated receptor alpha (Homo sapiens) (Q07869 whole entry, looked up): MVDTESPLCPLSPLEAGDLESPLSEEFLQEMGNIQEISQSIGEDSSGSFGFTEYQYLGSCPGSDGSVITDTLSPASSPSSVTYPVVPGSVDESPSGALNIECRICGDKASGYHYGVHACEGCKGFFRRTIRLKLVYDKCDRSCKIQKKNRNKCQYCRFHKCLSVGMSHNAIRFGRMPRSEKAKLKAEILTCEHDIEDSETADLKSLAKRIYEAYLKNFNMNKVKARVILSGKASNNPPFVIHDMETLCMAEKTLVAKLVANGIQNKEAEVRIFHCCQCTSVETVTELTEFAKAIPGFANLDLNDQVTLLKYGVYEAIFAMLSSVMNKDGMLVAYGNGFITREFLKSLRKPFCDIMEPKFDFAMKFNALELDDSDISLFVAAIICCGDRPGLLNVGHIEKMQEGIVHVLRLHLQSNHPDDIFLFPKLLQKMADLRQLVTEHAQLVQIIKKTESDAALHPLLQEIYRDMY
Chain of Nuclear receptor ROR-gamma (Homo sapiens) (P51449 whole entry, looked up): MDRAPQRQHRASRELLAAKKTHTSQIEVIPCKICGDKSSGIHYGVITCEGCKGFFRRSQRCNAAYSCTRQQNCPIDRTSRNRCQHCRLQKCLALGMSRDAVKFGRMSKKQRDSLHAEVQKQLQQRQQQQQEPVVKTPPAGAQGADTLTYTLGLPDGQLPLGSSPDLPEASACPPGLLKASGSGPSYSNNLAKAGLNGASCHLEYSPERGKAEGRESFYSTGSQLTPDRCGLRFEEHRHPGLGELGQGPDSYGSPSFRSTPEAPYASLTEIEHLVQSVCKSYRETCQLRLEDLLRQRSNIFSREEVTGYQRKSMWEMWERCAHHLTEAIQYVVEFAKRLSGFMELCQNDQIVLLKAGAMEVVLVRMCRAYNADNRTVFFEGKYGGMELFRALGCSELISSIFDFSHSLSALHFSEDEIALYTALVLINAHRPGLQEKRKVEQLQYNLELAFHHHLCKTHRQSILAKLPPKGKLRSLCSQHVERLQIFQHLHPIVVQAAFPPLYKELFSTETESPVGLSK
Chain of Nuclear receptor subfamily 1 group I member 2 (Rattus norvegicus) (Q9R1A7 whole entry, looked up): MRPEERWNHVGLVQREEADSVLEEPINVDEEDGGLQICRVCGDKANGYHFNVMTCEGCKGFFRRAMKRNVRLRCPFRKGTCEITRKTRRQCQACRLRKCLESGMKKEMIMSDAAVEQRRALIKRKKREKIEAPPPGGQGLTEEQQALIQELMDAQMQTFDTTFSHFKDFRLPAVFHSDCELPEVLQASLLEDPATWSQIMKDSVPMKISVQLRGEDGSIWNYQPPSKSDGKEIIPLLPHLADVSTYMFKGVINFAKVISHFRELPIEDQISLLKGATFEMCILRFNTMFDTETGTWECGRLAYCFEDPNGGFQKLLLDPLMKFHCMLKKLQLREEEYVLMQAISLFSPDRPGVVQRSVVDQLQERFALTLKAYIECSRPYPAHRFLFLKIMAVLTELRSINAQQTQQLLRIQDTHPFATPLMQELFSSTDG

Question: Which Potency [1] does the source give for `CCCCCC/C(C=O)=C\c1ccccc1` here?
Answer: inactive

Question: And the outcome [2]?
Answer: inactive

Question: What about the max response [3] of the same compound?
Answer: 3.46%

Question: And the outcome [4]?
Answer: inactive

Question: What about the outcome [5] of the same compound?
Answer: inactive

Question: And the max response [6]?
Answer: 10.6%

Question: What about the max response [7] of the same compound?
Answer: 9.05% (inactive)

Question: What about the activity change % (negative = inhibition) [8] of the same compound?
Answer: 8.8% (inactive)

Question: And the Potency [9]?
Answer: inactive

Question: What about the activation [10] of the same compound?
Answer: -0.556% (inactive)

Question: What about the Potency [11] of the same compound?
Answer: inactive

Question: And the Potency [12]?
Answer: inactive

Question: And the outcome [13]?
Answer: inactive

Question: What about the activation [14] of the same compound?
Answer: -0.354% (inactive)

Question: And the max response [15]?
Answer: -1.11% (inactive)

Question: What about the Potency [16] of the same compound?
Answer: inactive

Question: What about the Potency [17] of the same compound?
Answer: inactive

Question: And the Potency [18]?
Answer: inactive

Question: And the max response [19]?
Answer: 3.47% (inactive)

Question: And the max response [20]?
Answer: -1.93% (inactive)

Question: What about the Potency [21] of the same compound?
Answer: inactive

Question: What about the max response [22] of the same compound?
Answer: -2.08% (inactive)

Question: What about the outcome [23] of the same compound?
Answer: inactive
